# Experimental data published in PubChem BioAssay (Tox21).
# “And” between values parts separate entries of the source, which are not always exact repeats. Identical values can stand only once. Records with an inconclusive call do not appear. Where a call stands in place of a potency, no number is given. The source holds several records for some structures; these can differ, active in one and inactive in another. The source made the active and inactive calls. Unless noted, the call rests on the fitted dose curve; in most records, active means well fitted curve in the direction sought with a large enough effect in the repeat runs; inconclusive means weak or mixed curves; inactive means no such curve, though single readings can be large; an effect the other way counts as inactive or inconclusive.
# Key:
# [1] = molecular target: Progesterone receptor (Homo sapiens) (UniProt P06401); test: qHTS assay to identify small molecule antagonists of the progesterone receptor (PR) signaling pathway (AID 1346795; active means well fitted inhibition curve with a large enough effect in the signal ratio in the repeat runs, not every such curve was filed as active; the % refers to the signal ratio; further: potency means the concentration at half of the fitted maximal effect)
# Procedure, shortened: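 Antagonist mode: compounds tested against 1 nM (final) promegestone stimulation in HEK293T cells expressing PR-UAS-bla reporter, 16 hr at 37C, 5% CO2; beta-lactamase activity detected via B/G FRET substrate after 2 hr at room temperature.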
# [2] = qHTS assay to identify small molecule antagonists of the progesterone receptor (PR) signaling pathway - cell viability counter screen (AID 1346798); further: nearly all actives have a fitted effect of over 50% in size; further: potency means the concentration at half of the fitted maximal effect
# Procedure, shortened: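 Counter screen for cytotoxicity: viability of PR-UAS-bla HEK293T cells was measured with CellTiter-Glo luminescence following 16 hr compound exposure in the presence of R5020.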
# [3] = qHTS assay to identify small molecule agonists of the TGF-beta/Smad signaling pathway - cell viability counter screen (AID 1346829); further: top concentration of the series differs between compounds; nearly all actives have a fitted effect of over 45% in size
# Procedure, shortened: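 Compound-treated SBE-bla HEK 293T cells (5 hr, 37 C) were assessed for viability with CellTiter-Glo in parallel with the reporter read.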
# [4] = qHTS assay to identify small molecule agonists of the TGF-beta/Smad signaling pathway (AID 1346859; active means well fitted activation curve with a large enough effect in the signal ratio in the repeat runs, not every such curve was filed as active; the % refers to the signal ratio; further: potency means the concentration at half of the fitted maximal effect; on activation: series mostly up to about 77 µM)
# Procedure, shortened: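 Reporter line: HEK 293T with stably integrated SBE-controlled beta-lactamase. Compound exposure lasts 5 hr at 37 C and 5% CO2; substrate loading follows for 2 hr at room temperature, with emission read at 460 and 530 nm.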
# [5] = Human pregnane X receptor (PXR) small molecule agonists, qHTS cell viability counter screen (AID 1346977); further: nearly all actives have a fitted effect of over 50% in size; further: potency means the concentration at half of the fitted maximal effect
# Procedure, shortened: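 Cytotoxicity counter screen run in the same wells as the PXR luciferase assay, using PXR-Luc HepG2 cells in charcoal-stripped serum medium. Viability: CellTiter-Fluor fluorescence after 24hr compound treatment.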
# [6] = Caspase-3/7 induction in HepG2 cells by small molecules, qHTS assay (AID 1346978); further: nearly all actives have a fitted effect of over 15% in size; further: potency means the concentration at half of the fitted maximal effect
# Procedure, shortened: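 Wild-type HepG2 cells, 2,000/well, settled 5 hr at 37 C and 5% CO2, then compound-treated for 17 hr; caspase-3/7 activity read by luminescent Caspase-Glo 3/7 after 30 min at room temperature.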
# [7] = qHTS assay to identify small molecule agonists of the progesterone receptor (PR) signaling pathway - cell viability counter screen (AID 1346799; calls by dose curve; further: nearly all actives have a fitted effect of over 45% in size; further: potency means the concentration at half of the fitted maximal effect)
# Procedure, shortened: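 Cells (PR-UAS-bla HEK293T) are plated at 3,000/well in 2% charcoal-stripped FBS medium, rested 6 hr, dosed and incubated 16 hr at 37C. CellTiter-Glo is then added and luminescence measured after 30 min at room temperature.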
# [8] = molecular target: Thyrotropin-releasing hormone receptor (Homo sapiens) (UniProt P34981); test: qHTS assay to identify small molecule antagonists of the thyrotropin-releasing hormone receptor (TRHR) signaling pathway (AID 1346877; active means well fitted inhibition curve with a large enough effect in the repeat runs, not every such curve was filed as active; further: potency means the concentration at half of the fitted maximal effect)
# Procedure, shortened: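 Cells (TRHR-HEK293) are plated and kept 18 h at 37 °C/5% CO2. A calcium-sensitive dye is added for 2 h, compound follows for 5 min at room temperature, and TRH is then given at 1 nM final.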
# [9] = molecular target: Thyrotropin-releasing hormone receptor (Homo sapiens) (UniProt P34981); test: qHTS assay to identify small molecule agonists of the thyrotropin-releasing hormone receptor (TRHR) signaling pathway (AID 1346891; calls by dose curve; further: potency means the concentration at half of the fitted maximal effect;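 on activation: HEK293 cells expressing TRHR with calcium dye readout; series mostly up to about 58 µM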)
# Procedure, shortened: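 Cells: TRHR-Hek293, seeded and incubated 18 h. Dye loading: 2 h at 37 °C. Compound added from DMSO stock by pin tool. Read-out: kinetic calcium fluorescence over 3 min.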
# Thyrotropin-releasing hormone receptor (Homo sapiens), sequence (P34981 whole entry, looked up): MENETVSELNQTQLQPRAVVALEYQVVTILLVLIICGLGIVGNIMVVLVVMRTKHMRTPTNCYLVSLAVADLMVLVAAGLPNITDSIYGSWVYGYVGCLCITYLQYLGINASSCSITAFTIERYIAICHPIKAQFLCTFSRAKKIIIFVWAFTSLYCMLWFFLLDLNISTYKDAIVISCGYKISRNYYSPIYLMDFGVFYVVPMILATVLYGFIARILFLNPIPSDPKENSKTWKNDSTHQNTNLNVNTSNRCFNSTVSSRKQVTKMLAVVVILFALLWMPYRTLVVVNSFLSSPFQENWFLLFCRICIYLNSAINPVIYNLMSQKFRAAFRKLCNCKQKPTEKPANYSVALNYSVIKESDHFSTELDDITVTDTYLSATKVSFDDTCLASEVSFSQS
# Progesterone receptor (Homo sapiens), sequence (P06401 whole entry, looked up): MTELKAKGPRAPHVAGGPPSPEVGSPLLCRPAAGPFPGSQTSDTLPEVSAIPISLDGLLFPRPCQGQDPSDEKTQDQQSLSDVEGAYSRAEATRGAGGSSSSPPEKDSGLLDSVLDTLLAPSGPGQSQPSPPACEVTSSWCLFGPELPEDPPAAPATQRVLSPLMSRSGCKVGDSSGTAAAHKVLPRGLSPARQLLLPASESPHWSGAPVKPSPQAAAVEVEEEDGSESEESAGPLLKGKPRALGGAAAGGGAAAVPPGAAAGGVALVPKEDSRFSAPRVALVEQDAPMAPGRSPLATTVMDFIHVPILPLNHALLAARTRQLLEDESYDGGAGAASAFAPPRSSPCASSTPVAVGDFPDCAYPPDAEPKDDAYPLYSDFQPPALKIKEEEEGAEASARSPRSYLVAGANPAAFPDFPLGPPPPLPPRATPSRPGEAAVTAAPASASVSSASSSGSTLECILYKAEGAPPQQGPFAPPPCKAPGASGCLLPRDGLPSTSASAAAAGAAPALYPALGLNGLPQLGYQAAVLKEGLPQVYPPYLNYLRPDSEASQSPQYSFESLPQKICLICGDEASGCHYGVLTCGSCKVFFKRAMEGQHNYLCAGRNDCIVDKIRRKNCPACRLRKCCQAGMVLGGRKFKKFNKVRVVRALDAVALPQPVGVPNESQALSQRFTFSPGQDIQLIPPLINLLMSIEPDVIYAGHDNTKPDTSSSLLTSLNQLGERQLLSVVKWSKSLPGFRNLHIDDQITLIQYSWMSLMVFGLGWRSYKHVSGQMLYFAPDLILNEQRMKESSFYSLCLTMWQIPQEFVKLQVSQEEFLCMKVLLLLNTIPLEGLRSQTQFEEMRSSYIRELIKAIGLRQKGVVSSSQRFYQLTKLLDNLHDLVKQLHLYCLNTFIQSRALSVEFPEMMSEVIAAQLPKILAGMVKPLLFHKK
SMILES,Potency [1],Potency [2],Potency [3],Potency [4],Potency [5],Potency [6],Potency [7],Potency [8],Potency [9]
CCn1cc[n+](C)c1C,inactive,inactive,inactive,inactive,inactive,inactive,,,
O=C(O)c1ccccc1O,inactive,inactive,inactive,inactive,inactive,inactive,,,
C[N+](C)(C)Cc1ccccc1,inactive,inactive,inactive,48.7 µM (active) and inactive,inactive,inactive,,,
CCCCCCCCCCCCn1cc[n+](C)c1,27.5 µM (active) [middle of 4 runs],,,inactive,,43.6 µM (active) and inactive,,,
CCCC[n+]1ccc(C)cc1,,,inactive,inactive,inactive and 6.12 µM (active),inactive and 54.2 µM (active),inactive and 60.8 µM (active),inactive and 24 µM (active),inactive and 15.5 µM (active)
COP(=O)(OC)OC=C(Cl)Cl,inactive,inactive,inactive,inactive,inactive,inactive,,inactive,inactive
CNC,inactive,inactive,inactive,inactive,inactive,inactive,,inactive,inactive
CCCCn1cc[n+](C)c1,,inactive,inactive,inactive,inactive,inactive,inactive,,
CCC(=O)C(CC(C)N(C)C)(c1ccccc1)c1ccccc1 (centres undefined),inactive,54.7 µM (active),inactive,,27.4 µM (active),inactive,,,
O=[N+]([O-])c1ccccc1O,inactive,inactive,inactive,inactive,inactive,inactive,,inactive,inactive
CCCCCCn1cc[n+](C)c1,inactive,inactive,inactive,inactive,13.9 µM (active),inactive,,,
